Assay [1] in a line: inhibitors of TNFa-induced NFkB p65 translocation, primary screen, imaging, HUVEC, MLSMR starter and 10KST1 sets (AID 438;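 active = inhibition above 20% together with a positive visual image hit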;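 also: compound added about 3h40 before a 20 min TNFalpha stimulation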;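 as to inhibition: signal is the nuclear over cytoplasmic p65 intensity ratio per well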). As to conditions: HUVEC TNFa-induced p65 nuclear translocation; cell count: measured here: nuclei count (cytotoxicity indicator), at 2.08 µM; inhibition: at 2 µM, stronger effect = higher value, 0% TNFa-plus-vehicle, 100% no-TNFa wells.
Assay [2] can be described thus: reduction of polyQ htt aggregates in cells – imaging, exon1htt(103Q)mCFP cells, high-content imaging, primary screen (AID 483;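 active = visual image review flags a hit and inhibition of aggregation exceeds 20%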;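 also: compound exposure lasted 3 days before fixation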;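 as to nuclei count: percent of the per-plate median nuclei count of sample wells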). As to conditions: exon1htt(103Q)mCFP cell line, aggregate imaging, at 2 µM; inhibition of aggregation: stronger effect = higher value; nuclei count: measured here: cell count, toxicity.
Assay [3] in a line: endothelial E-selectin expression blockers – imaging, HUVEC, immunofluorescence, MLSMR starter and 10KST1 sets, primary screen (AID 487;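 active = visually confirmed hit in the image check and inhibition above 20%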;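 as to inhibition: signal is fraction of cell area covered by stained E-selectin grains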;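 as to nuclei count: 100% = median nuclei count of all wells on the same plate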). Particulars: HUVEC TNFalpha-induced E-selectin immunofluorescence imaging, at 2 µM; inhibition: stronger effect = higher value; nuclei count: measured here: cell number, toxicity.
For assay [4], the target named is Voltage-gated potassium channel subunit beta-2 (Rattus norvegicus) (UniProt P62483). Put plainly: inhibitors of rat Kvbeta2 reductase activity – biochemical, NADPH fluorescence, primary screen (AID 622;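 active = fluorescence slope higher than the sample average by over 3 SD, cut at about -0.22 in these data, passing the limit was not always enough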;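 also: slope of raw intensity against log time taken from 70 to 1610 s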). Particulars: recombinant KvBeta, 4-cyanobenzaldehyde reduction, at 10 µM, stronger effect = higher value.
Sequence of Voltage-gated potassium channel subunit beta-2 (Rattus norvegicus) (P62483 whole entry, looked up): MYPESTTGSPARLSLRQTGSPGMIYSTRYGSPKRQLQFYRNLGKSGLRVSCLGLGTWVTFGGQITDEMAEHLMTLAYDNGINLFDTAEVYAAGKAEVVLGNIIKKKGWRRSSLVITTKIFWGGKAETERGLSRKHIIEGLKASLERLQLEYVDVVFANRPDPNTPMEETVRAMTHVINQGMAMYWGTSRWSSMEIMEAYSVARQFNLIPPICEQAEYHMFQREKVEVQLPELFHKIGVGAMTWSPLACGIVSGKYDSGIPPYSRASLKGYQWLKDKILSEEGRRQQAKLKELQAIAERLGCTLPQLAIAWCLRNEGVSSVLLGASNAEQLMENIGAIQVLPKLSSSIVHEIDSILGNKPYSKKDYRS
For assay [5] the target is unchanged. Put plainly: enhancers of rat Kvbeta2 NADPH turnover – biochemical, NADPH fluorescence, primary screen (AID 623;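 active = NADPH fluorescence slope more negative than the mean of all samples by about 3 SD, 99.7% confidence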;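 also: fluorescence intensity change per second fitted from 20 to 320 s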). As to conditions: Recombinant KvBeta, NADPH fluorescence decrease slope, 10 min; at 10 µM; stronger effect = lower value.
Assay [6] has as its target Alpha-2C adrenergic receptor (Homo sapiens) (UniProt P18825). Put plainly: compounds altering alpha2C-coupled GIRK flux – cell-based, HEK293 alpha2C/GIRK1/2, thallium flux, primary screen (AID 624;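 active = fluorescence slope after compound addition differing from the mean of all screened samples at 99.7% confidence, in either direction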;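 also: slope of fluorescence ratio to pre-addition baseline per second over 15 to 24 s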). As to conditions: thallium flux BTC fluorescence, at 10 µM, actives lie on both sides.
Assay [7] is described as follows: blockers of RIG-like receptor reporter activation – cell-based, Sendai virus stimulus, luciferase, 10K MLSCN set, TLR/RLR signaling modifier project, primary screen (AID 602276).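 Also: firefly luciferase from ISG56 promoter only with Renilla not read in this screen; 0% = Sendai virus plus DMSO and 100% = medium plus DMSO without virus.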 Particulars: HEK293 RL24 IRF3 luciferase reporter, at 10 µM, stronger effect = higher value. A general note: Reporter assays use an easily measured gene product as a stand-in for the process of interest.

A short description of assay [8]: TLR3 IRF3 reporter activation blockers – cell-based, poly I:C stimulus, luciferase, 10K MLSCN set, primary screen (AID 602277;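 active = inhibition of the reporter signal at or above 50%; inactive = inhibition below 50%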). As to conditions: HEK293-TLR3 RL24 IRF3 luciferase reporter, at 10 µM, stronger effect = higher value.

Activity calls are given as the source filed them.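 The calls were made as follows, unless noted: active = inhibition at or above 50% at 10 µM; inactive = inhibition below 50%.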

Sequence of Alpha-2C adrenergic receptor (Homo sapiens) (P18825 whole entry, looked up): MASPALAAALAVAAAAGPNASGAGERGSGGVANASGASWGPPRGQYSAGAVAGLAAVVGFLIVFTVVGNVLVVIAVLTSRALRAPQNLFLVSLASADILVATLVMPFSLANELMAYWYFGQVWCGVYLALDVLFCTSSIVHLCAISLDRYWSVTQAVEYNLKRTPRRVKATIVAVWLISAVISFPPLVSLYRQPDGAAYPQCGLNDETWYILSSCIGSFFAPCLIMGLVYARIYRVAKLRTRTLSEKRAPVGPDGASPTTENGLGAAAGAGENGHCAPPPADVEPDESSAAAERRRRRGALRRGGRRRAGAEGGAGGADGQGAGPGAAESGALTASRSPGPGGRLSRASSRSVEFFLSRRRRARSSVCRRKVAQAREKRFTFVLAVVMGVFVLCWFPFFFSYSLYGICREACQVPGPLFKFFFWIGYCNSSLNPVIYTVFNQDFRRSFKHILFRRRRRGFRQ

What is called inhibition is the drop in the measured response relative to a control, in per cent. For `O=C(NCc1ccco1)c1ccccc1Nc1ccc(F)cc1`, the cell count in assay [1] was 575. Besides, the inhibition is -7.2% (inactive) in assay [1], -30.4% (inactive) in assay [3], 5.52% (inactive) in assay [7] and -2.76% (inactive) in assay [8]. The inhibition of aggregation in assay [2] was 47.6% (active). For the same compound, the nuclei count in assay [2] is 67.1%; in assay [3], 103%. Further, the fluorescence slope in assay [4] is -0.308 (inactive). The NADPH fluorescence slope in assay [5] was -5e-05 (inactive). In assay [6], the slope is 0.00433 (inactive).
On to `O=C(O)c1cc(-c2ccccc2Cl)n[nH]1`, for which the cell count in assay [1] was 240. For the same compound, the inhibition in assay [1] is 8% (inactive); in assay [3], -51% (inactive); in assay [7], 11.2% (inactive); in assay [8], 22.8% (inactive). Further, the inhibition of aggregation in assay [2] was -10.1% (inactive). Also, the figures for the nuclei count in assay [2] and in assay [3] were 109% and 97.9%, respectively. For the same compound, the fluorescence slope in assay [4] was -0.604 (inactive). Further, in assay [5], the NADPH fluorescence slope is -2e-05 (inactive). Besides, in assay [6], the slope was 0.00669 (inactive).
For `Cc1nn(-c2ccc(F)cc2)c2c1cc(C#N)c1nc3ccccc3n12`, the cell count in assay [1] stood at 664. Moreover, the inhibition in assay [1] is 9.6% (inactive); in assay [3], 2.3% (inactive); in assay [7] it was 9.91% (inactive); in assay [8], 23.6% (inactive). For the same compound, the inhibition of aggregation in assay [2] is 29.9% (inactive). Also, the nuclei count is 69.3% in assay [2] and 102% in assay [3]. In addition, the fluorescence slope in assay [4] is -0.000912 (active). Moreover, the NADPH fluorescence slope in assay [5] was 1.1e-05 (inactive). Besides, the slope in assay [6] was 0.00318 (inactive).
In the case of `O=C(CCS(=O)(=O)c1cccc2nonc12)Nc1cccc2c1CCCC2`, the cell count in assay [1] worked out at 500. The inhibition in assay [1] is -1.9% (inactive); in assay [3], -14% (inactive); in assay [7], -1.97% (inactive); in assay [8], 5.02% (inactive). Moreover, the inhibition of aggregation in assay [2] is -20.7% (inactive). Besides, the nuclei count in assay [2] came out at 109%; in assay [3], 114%. The fluorescence slope in assay [4] is -0.547 (inactive). In addition, the NADPH fluorescence slope in assay [5] is 1.6e-05 (inactive). Further, the slope in assay [6] was 0.00573 (inactive).
Consider `CCCCCn1c(CN2CCN(C(=O)c3ccco3)CC2)nc2c1c(=O)n(C)c(=O)n2C`, for which the cell count in assay [1] was determined as 726. Besides, the inhibition in assay [1] was -14.6% (inactive); in assay [3] it was -13.1% (inactive); in assay [7], 1.47% (inactive); in assay [8], 11.3% (inactive). Besides, in assay [2], the inhibition of aggregation is -17.8% (inactive). Also, the nuclei count in assay [2] stood at 103%; in assay [3], 113%. Further, the fluorescence slope in assay [4] was -0.57 (inactive). The NADPH fluorescence slope in assay [5] is -5.2e-05 (inactive). The slope in assay [6] is 0.00727 (inactive).
With `CCC1Oc2ccc(C)cc2N(CC(=O)NCCCN2CCCCC2CC)C1=O` (stereo not drawn), the cell count in assay [1] was determined as 651. Further, the inhibition in assay [1] is -3.9% (inactive); in assay [3], -34.9% (inactive); in assay [7], 16.8% (inactive); in assay [8], 38.8% (inactive). Moreover, in assay [2], the inhibition of aggregation is 26.7% (inactive). Besides, the nuclei count in assay [2] is 109%; in assay [3] it was 101%. Besides, the fluorescence slope in assay [4] was -0.41 (inactive). For the same compound, the NADPH fluorescence slope in assay [5] was 2.7e-05 (inactive). Further, the slope in assay [6] was 0.0055 (inactive).
For the compound `CC1(C)OC(=O)C(=CNC(CCC(N)=O)C(=O)O)C(=O)O1` (stereo not drawn), in assay [1], the cell count was determined as 679. In addition, the inhibition in assay [1] is 3.6% (inactive); in assay [3] it was -16.8% (inactive); in assay [7], -19% (inactive); in assay [8] it was -5.5% (inactive). Further, in assay [2], the inhibition of aggregation is 0.3% (inactive). In addition, the nuclei count came out at 117% in assay [2] and 108% in assay [3]. Moreover, the fluorescence slope in assay [4] was -0.611 (inactive). The NADPH fluorescence slope in assay [5] is -9.2e-07 (inactive). Also, in assay [6], the slope is 0.00611 (inactive).
Regarding `O=C(c1ccco1)N1CCN(C(=O)c2sccc2-c2ccccc2)CC1`, the cell count in assay [1] was 310. Further, the inhibition in assay [1] was 20.7% (inactive); in assay [3] it was -74.7% (inactive); in assay [7], -5.94% (inactive); in assay [8], 4.34% (inactive). Further, the inhibition of aggregation in assay [2] was 7.1% (inactive). For the same compound, the nuclei count in assay [2] amounted to 90%; in assay [3], 115%. The fluorescence slope in assay [4] is -0.581 (inactive). Further, in assay [5], the NADPH fluorescence slope was 2.3e-06 (inactive). In assay [6], the slope was 0.0052 (inactive).
For `CCOc1ccccc1-n1c(SCC(=O)NC2CCCC2)nnc1-c1ccoc1C`, the cell count in assay [1] was found to be 588. For the same compound, the inhibition was -9.5% (inactive) in assay [1], 83.6% (inactive) in assay [3], 1.09% (inactive) in assay [7] and 11.6% (inactive) in assay [8]. Also, in assay [2], the inhibition of aggregation is 35.7% (inactive). Further, the nuclei count in assay [2] amounted to 77.1%; in assay [3], 62.7%. Moreover, the fluorescence slope in assay [4] is -0.543 (inactive). In addition, the NADPH fluorescence slope in assay [5] was 1.9e-05 (inactive). The slope in assay [6] is 0.00524 (inactive).
On to `CCOC(=O)Cn1c(CCC(=O)O)ccc1-c1ccc(F)cc1`, for which the cell count in assay [1] came out at 584. The inhibition in assay [1] is -5% (inactive); in assay [3] it was -54.4% (inactive); in assay [7], 15.5% (inactive); in assay [8] it was 39.4% (inactive). Moreover, the inhibition of aggregation in assay [2] was -12.4% (inactive). Moreover, the nuclei count in assay [2] was 98.2%; in assay [3], 97.7%. In addition, the fluorescence slope in assay [4] is -0.548 (inactive). The NADPH fluorescence slope in assay [5] was -2.7e-05 (inactive). Moreover, the slope in assay [6] was 0.00704 (inactive).
Turning to `O=C(CSc1nnc2scc(-c3ccccc3)n12)Nc1nsc(-c2ccccc2)n1`, the cell count in assay [1] worked out at 673. Besides, the inhibition is -14.1% (inactive) in assay [1], 34.5% (inactive) in assay [3], 9.78% (inactive) in assay [7] and -32.6% (inactive) in assay [8]. Also, the inhibition of aggregation in assay [2] is 2.8% (inactive). For the same compound, the nuclei count in assay [2] stood at 107%; in assay [3], 97.5%. Further, in assay [4], the fluorescence slope was -0.381 (inactive). For the same compound, the NADPH fluorescence slope in assay [5] was 1.4e-05 (inactive). In addition, the slope in assay [6] was 0.00626 (inactive).
Turning to `COc1cc(-c2noc(-c3ccccc3C(=O)NCc3ccco3)n2)cc(OC)c1OC`, the cell count in assay [1] was determined as 654. Also, the inhibition in assay [1] is -5.4% (inactive); in assay [3], -111% (inactive); in assay [7], 14.7% (inactive); in assay [8], 31.9% (inactive). The inhibition of aggregation in assay [2] is -4% (inactive). For the same compound, the nuclei count in assay [2] was 112%; in assay [3], 156%. For the same compound, in assay [4], the fluorescence slope is -0.59 (inactive). The NADPH fluorescence slope in assay [5] was -4.7e-05 (inactive). Besides, the slope in assay [6] was 0.00612 (inactive).
As for `O=C(c1cccnc1)N1CCc2ccccc21`, in assay [1], the cell count amounted to 414. For the same compound, the inhibition in assay [1] is 3% (inactive); in assay [3] it was 24.6% (inactive); in assay [7], 10% (inactive); in assay [8], 43.9% (inactive). Also, the inhibition of aggregation in assay [2] is 1.6% (inactive). In addition, the figures for the nuclei count in assay [2] and in assay [3] were 108% and 95.4%, respectively. Also, the fluorescence slope in assay [4] is -0.468 (inactive). The NADPH fluorescence slope in assay [5] was 1.9e-05 (inactive). Moreover, the slope in assay [6] was 0.00635 (inactive).

(Values after PubChem BioAssay.)
